Laboratory results: PubChem BioAssay (NCI)
This is part of a sample that, as a whole, favours compounds with a hit. Of some 83,000 tested, about 20% had one in any assay.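 Note: values are percent growth. 100 is the growth of untreated cells, values between 100 and 0 indicate rising inhibition; between -100 and 0 indicates cell death.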 The source made the active and inactive calls. Rule for the calls: active = growth percent below 10; inactive = the rest.

Experiments:
Assay in all cases: NCI-60 one-dose screen, 48 h (100 = growth as untreated, 0 = no growth, -100 = all killed)
Settings in all cases: 10 µM unless noted
[1] = system: DU-145 prostate
[2] = system: K-562 leukemia
[3] = system: MALME-3M melanoma
[4] = system: MDA-MB-231 breast
[5] = system: RXF 393 renal
[6] = system: SF-268 CNS
[7] = system: SF-295 CNS
[8] = system: SF-539 CNS
[9] = system: UACC-257 melanoma
[10] = system: M14 melanoma
[11] = system: HT29 colon
[12] = system: SNB-75 CNS
[13] = system: SNB-19 CNS
[14] = system: U251 CNS
[15] = system: PC-3 prostate
[16] = system: SK-MEL-5 melanoma
[17] = system: UACC-62 melanoma
[18] = system: LOX IMVI melanoma
[19] = system: SK-MEL-28 melanoma

Measured: growth

Cc1c(CC(=S)N2CCOCC2)nnn1-c1cccc(C(F)(F)F)c1
inactive: [1] 111% | [2] 100% | [3] 104% | [4] 107% | [5] 108% | [6] 97.7% | [7] 109% | [8] 95.1% | [9] 105% | [10] 100% | [11] 101% | [12] 92.3% | [13] 106% | [14] 95.4% | [15] 99% | [16] 99.8% | [17] 101% | [18] 98.2% | [19] 113%

COc1ccc(C(=O)Cn2c(C(=O)c3ccc(Cl)cc3)nc3ccccc32)cc1
inactive: [1] 98.3% | [2] 45.7% | [3] 70.7% | [4] 65.5% | [5] 14.2% | [6] 66.7% | [7] 51.8% | [8] 91% | [9] 70.8% | [10] 14.8% | [11] 51.2% | [12] 53.8% | [13] 74% | [14] 65.3% | [15] 68.9% | [17] 54.1% | [18] 74.8% | [19] 71.2%

COc1cnc2c(c1)C(=O)c1c-2n(CCCCl)c(=O)c2ccncc12
inactive: [1] 76% | [2] 38.7% | [3] 103% | [4] 81.4% | [5] 81% | [6] 57.6% | [7] 36.6% | [8] 56.1% | [9] 70% | [10] 67.5% | [11] 49.5% | [12] 55.6% | [13] 55.4% | [14] 33.6% | [15] 54% | [16] 34.3% | [17] 23.7% | [18] 33.8% | [19] 99.3%

NNCCc1ccc(NC(=O)CCCc2ccc(C(=O)Nc3ccccc3N)cc2)cc1
inactive: [1] 90.7% | [2] 43.5% | [3] 56.9% | [4] 67.5% | [5] 75.2% | [6] 72.3% | [7] 69% | [8] 60.8% | [9] 41.4% | [10] 72% | [11] 51.1% | [12] 68.2% | [13] 85.5% | [14] 54.1% | [15] 55.1% | [16] 57.1% | [17] 49.2% | [18] 63.7% | [19] 75.6%

CCN1C(=O)N(CC)C2C1NN=c1s/c(=C\c3cnc(C)n3C)c(=O)n12 (configuration not stated)
active: [1] 5.42% | [5] -29.3% | [7] 9.05% | [8] -20.2% | [10] 4.96% | [11] 0.594% | [12] -24.7% | [14] 7.74%
inactive: [2] 15.5% | [3] 29.8% | [4] 43.8% | [6] 51.9% | [9] 29.7% | [13] 25.6% | [15] 17.5% | [16] 17.9% | [17] 31.2% | [18] 34.5% | [19] 42.7%

S=c1nc2oc(-c3ccccc3)c(-c3ccccc3)c2c(/N=C\c2ccco2)[nH]1
inactive: [1] 100% | [2] 89.3% | [3] 99.3% | [4] 98.5% | [5] 99.3% | [6] 90.2% | [7] 94.3% | [8] 95.8% | [9] 105% | [10] 103% | [11] 98.3% | [12] 74.2% | [14] 91.4% | [15] 85.8% | [16] 94.6% | [17] 90.9% | [18] 92.9% | [19] 109%

O=C(CCSc1nnc2n(Cc3ccccc3)c(=O)c3c4c(sc3n12)CCCC4)N1CCN(c2ccccc2)CC1
inactive: [1] 111% | [2] 113% | [3] 95.4% | [4] 109% | [5] 108% | [6] 93% | [7] 96% | [8] 100% | [9] 101% | [10] 96.2% | [11] 93.7% | [12] 93.5% | [13] 99.8% | [14] 106% | [15] 102% | [16] 99.9% | [17] 108% | [18] 100% | [19] 87.4%

CN(Cc1cc(Br)cc(Br)c1O)Cc1cc(Br)cc(Br)c1O
inactive: [1] 54.8% | [2] 21.3% | [3] 73.2% | [4] 39.6% | [5] 55.4% | [6] 45.3% | [7] 32.1% | [8] 39.5% | [9] 46.8% | [10] 37.3% | [11] 32.9% | [12] 61.5% | [13] 40.5% | [14] 32.8% | [15] 39.5% | [17] 18.8% | [18] 34.6% | [19] 74%
active: [16] 3.66%

COc1ccc2c(c1)c(-c1nc(-c3c[nH]c4ncccc34)cs1)cn2CCO
inactive: [1] 56.5% | [2] 43.5% | [3] 75.9% | [4] 51.5% | [5] 30.1% | [6] 66.6% | [7] 57.9% | [8] 50% | [9] 91% | [10] 59.3% | [12] 31.7% | [13] 82.4% | [14] 53.2% | [15] 49% | [17] 58.4% | [18] 42.8% | [19] 78.5%

CCN1C(=O)N(CC)C2C1NN=c1s/c(=C3\C(=O)N(CCC(C)C)c4ccccc43)c(=O)n12 (configuration not stated)
active: [1] 7.36% | [4] 5.92% | [7] 8.08% | [8] -15.2% | [14] 8.16% | [16] 8.16%
inactive: [2] 11.6% | [3] 51.3% | [5] 33.2% | [6] 50.8% | [9] 65% | [10] 13.5% | [12] 21.6% | [13] 23.3% | [15] 28.9% | [17] 18.5% | [18] 19.2% | [19] 59.9%

CN(C)S(=O)(=O)Oc1ccc(-c2sc3cc(OS(=O)(=O)N(C)C)ccc3c2C(=O)c2ccc(OCCN3CCCCC3)cc2)cc1
inactive: [1] 63.4% | [3] 17.7% | [4] 77.5% | [5] 26.8% | [6] 42.1% | [7] 48.6% | [8] 52.2% | [12] 61.5% | [13] 58.2% | [14] 18.6% | [15] 53.6% | [16] 67.5% | [17] 47.3% | [18] 32.7% | [19] 57.2%
active: [2] -8.94% | [9] -17.5% | [10] 2.03% | [11] 8.75%

CC(C)(C)c1cc(Cl)c(O)c(CNCCO)c1
inactive: [1] 113% | [2] 102% | [3] 112% | [4] 115% | [5] 98.1% | [6] 106% | [7] 97% | [8] 107% | [9] 110% | [10] 104% | [11] 107% | [12] 90.1% | [14] 112% | [15] 112% | [16] 100% | [17] 107% | [18] 101% | [19] 103%

COc1ccc2c(c1)/C(=N/c1n[nH]c(=S)s1)C(=O)N2
inactive: [1] 107% | [2] 82.9% | [3] 104% | [4] 87.8% | [5] 113% | [6] 98.8% | [7] 106% | [8] 87.4% | [9] 96.5% | [10] 103% | [11] 105% | [12] 75.4% | [13] 99.1% | [14] 93.8% | [15] 91.2% | [16] 91.2% | [17] 94.8% | [18] 95.8%

O=C(CSc1nc(-c2ccccc2)cc(=O)[nH]1)Nc1nc(-c2ccccc2)cs1
inactive: [1] 97.8% | [2] 87.7% | [3] 110% | [4] 116% | [5] 87.4% | [6] 93.8% | [7] 76.4% | [8] 113% | [9] 94.6% | [10] 117% | [11] 99.1% | [12] 85.9% | [13] 105% | [14] 99.9% | [15] 78.8% | [16] 85.7% | [17] 69.1% | [18] 96.6% | [19] 111%

O=C(N/N=C\c1cccc([N+](=O)[O-])c1)N/N=C/c1cccc([N+](=O)[O-])c1
inactive: [1] 116% | [2] 99.4% | [3] 109% | [4] 100% | [5] 106% | [6] 102% | [7] 106% | [8] 111% | [9] 97.4% | [10] 113% | [11] 114% | [12] 88.8% | [13] 100% | [14] 97.3% | [15] 91.5% | [16] 95.9% | [17] 92.5% | [18] 103% | [19] 110%

CCN1C(=O)N(CC)C2C1NC(=S)N2/N=C/c1ccc(OC)cc1 (configuration not stated)
inactive: [1] 78.5% | [2] 20.1% | [3] 54.4% | [4] 69.5% | [5] 59.8% | [6] 71.8% | [7] 42.1% | [8] 55.2% | [9] 61% | [10] 29.9% | [12] 15.1% | [13] 52.8% | [14] 40.3% | [15] 55.9% | [16] 43.3% | [17] 38.5% | [18] 49.2% | [19] 71%
active: [11] 8.46%
